Data as given in publication PMC7819943, “Rice protein-binding microarrays: a tool to detect cis-acting elements near promoter regions in rice”.
Whole data set: some 35,000 sequences, median “fluorescence intensity (a.u.)” near 10,000, cut for the highest 2% near 52,000. The sample as a whole holds a higher share of the highest values than the screen did.

Biological target: T1, OsWOX13 (Oryza sativa, UniProt Q5QMM3 1-267)
T1 sequence: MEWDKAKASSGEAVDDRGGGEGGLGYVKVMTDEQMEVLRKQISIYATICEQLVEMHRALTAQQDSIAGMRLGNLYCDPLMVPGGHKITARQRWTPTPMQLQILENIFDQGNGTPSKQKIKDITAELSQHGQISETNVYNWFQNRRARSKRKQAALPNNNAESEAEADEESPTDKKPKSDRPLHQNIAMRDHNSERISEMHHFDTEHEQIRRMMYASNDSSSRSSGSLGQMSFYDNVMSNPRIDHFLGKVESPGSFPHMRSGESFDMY
Experiment: protein-binding microarray (RPBM); PBS, 2% BSA, 51.3 ng/ul salmon testes DNA, 50 uM zinc acetate, 200 nM TF, 25 C, 1 h; high values mean tight binding
Details: protein: recombinant; tags: N-terminal polyhistidine and DsRed monomer fusion (pET32a); label: CyDye5-dUTP incorporated in the synthesized complementary strand; 3' TTTTT single-stranded linker to array surface; dsDNA, one strand shown
In short: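 Transcription factors, each fused N-terminally to a polyhistidine tag and DsRed, were expressed in E. coli BL21-CodonPlus and purified on Ni–NTA. A custom Agilent array was made double-stranded by primer extension with Cy5-dUTP and blocked with 2% BSA. It was incubated with 200 nM protein in PBS, 2% BSA, salmon testes DNA and 50 µM zinc acetate at 25 °C for 1 h, then washed. The binding signal is per-feature fluorescence intensity (arbitrary units) read on an Axon 4000B scanner.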

Question: How did the binding signal turn out when “CCTGCATCATCAATCTGCCTACATATCGATCGATTGATCTCGGAGTCACCTAGTGCAG” was run?
Answer: The binding signal was 4630 fluorescence intensity (a.u.).

Question: With “AAATTGTATTCCTAATTGGACTCTCTTTTCCTTTTCTAATCGGAGTCACCTAGTGCAG” as the sequence, how does the binding signal read?
Answer: The binding signal was 3430 fluorescence intensity (a.u.).

Question: Which binding signal does the source give for “GGGATTGGTTGAGAAAATAAAACAGATATATAAGTTTATCCGGAGTCACCTAGTGCAG” here?
Answer: The binding signal was 3160 fluorescence intensity (a.u.).

Question: Which binding signal does the source give for “TTGATTGCAGATCAAATGCATGCAATAAGAATGGAGATGGCGGAGTCACCTAGTGCAG” here?
Answer: The binding signal was 19600 fluorescence intensity (a.u.).

Question: “TAACTAATTACCAAACAGATCGTACCCCACCATAAGAATCCGGAGTCACCTAGTGCAG” was tested. Which binding signal did it give?
Answer: Its binding signal is 29200 fluorescence intensity (a.u.).

Question: Which binding signal does the source give for “CACGAAATTAATTTAGCTCTACATCCGTTCTGTTTATGAACGGAGTCACCTAGTGCAG” here?
Answer: The binding signal was 8960 fluorescence intensity (a.u.).

Question: Which binding signal does the source give for “TCTGATTAATTTGACGGCCACAAAATACTTAGTTTGGCAACGGAGTCACCTAGTGCAG” here?
Answer: Its binding signal is 65000 fluorescence intensity (a.u.).

Question: For “TAATAACTTATACTGATATTGATTACTCCCTCCATCCCTACGGAGTCACCTAGTGCAG”, which binding signal is on record?
Answer: The binding signal was 11800 fluorescence intensity (a.u.).

Question: “CCCGTGGCTCGACTTGATGGCGTGGAGAATGGACGAGTACCGGAGTCACCTAGTGCAG” was tested. Which binding signal did it give?
Answer: Its binding signal is 6970 fluorescence intensity (a.u.).

Question: For “TTGAGATGATTTACTATTAATTTAGTCTATTGTTGAGATGCGGAGTCACCTAGTGCAG”, which binding signal is on record?
Answer: Its binding signal is 35700 fluorescence intensity (a.u.).

Question: For “GTCTCTGTCTCTCGCTCTGATTGAAGTGTTCTGCTGCCATCGGAGTCACCTAGTGCAG”, which binding signal is on record?
Answer: The binding signal was 20400 fluorescence intensity (a.u.).

Question: How did the binding signal turn out when “GATTGATTTGATTGATTGCTTGATTGGTTAATTGGTTGATCGGAGTCACCTAGTGCAG” was run?
Answer: The binding signal was 51600 fluorescence intensity (a.u.).

Question: Which binding signal does the source give for “GAGCTCAGCTTGCAGGGAGCTTGGGTGTGTGATCATACACCGGAGTCACCTAGTGCAG” here?
Answer: The binding signal was 63900 fluorescence intensity (a.u.).

Question: How did the binding signal turn out when “ATTCTCGATTTAACACTAATCATCATTATCCTAATAACCACGGAGTCACCTAGTGCAG” was run?
Answer: The binding signal was 6320 fluorescence intensity (a.u.).

Question: How did the binding signal turn out when “AAACTAACCAGGATCTGGTAATTGGAACGATCCCCATTCCCGGAGTCACCTAGTGCAG” was run?
Answer: Its binding signal is 4390 fluorescence intensity (a.u.).

Question: Which binding signal does the source give for “TCGATAAATTGAGGAGACCAAAATTCACGAAATCAACATACGGAGTCACCTAGTGCAG” here?
Answer: The binding signal was 7550 fluorescence intensity (a.u.).

Question: Which binding signal does the source give for “CCGAATTTCTATTATTTCTTAATTGTATTTCTATATGGACCGGAGTCACCTAGTGCAG” here?
Answer: Its binding signal is 7410 fluorescence intensity (a.u.).

Question: For “CGATGATTGTTAGTATACACTATATGTATGGTGTTTATCCCGGAGTCACCTAGTGCAG”, which binding signal is on record?
Answer: Its binding signal is 40600 fluorescence intensity (a.u.).

Question: “AATTAATTTCTAAATACAATCATTATTCACCTCGTAATATCGGAGTCACCTAGTGCAG” was tested. Which binding signal did it give?
Answer: Its binding signal is 7210 fluorescence intensity (a.u.).

Question: How did the binding signal turn out when “TGTTATTTCAATCTCAGGATTGAGTGCAAGCAATCTGTTTCGGAGTCACCTAGTGCAG” was run?
Answer: Its binding signal is 4210 fluorescence intensity (a.u.).

Question: How did the binding signal turn out when “ATACACCAGTTGATTATAATGACAGTGATATTATGGTGGACGGAGTCACCTAGTGCAG” was run?
Answer: The binding signal was 17800 fluorescence intensity (a.u.).

Question: For “GCCTAATTGCTTAATTAGCAGCCAACGGATTCGATTGATCCGGAGTCACCTAGTGCAG”, which binding signal is on record?
Answer: Its binding signal is 53900 fluorescence intensity (a.u.).

Question: Which binding signal does the source give for “TTACAAGACTTTCAATTATTATCCACATTTATATAGATGTCGGAGTCACCTAGTGCAG” here?
Answer: Its binding signal is 7150 fluorescence intensity (a.u.).

Question: How did the binding signal turn out when “GCCTAATTAATCCATGATTAGCCTATGTGATGCTATAGTACGGAGTCACCTAGTGCAG” was run?
Answer: Its binding signal is 52700 fluorescence intensity (a.u.).

Question: “ATTTCTGATTGGTGAGATGGGTGATTCGGTAGGCCATTGGCGGAGTCACCTAGTGCAG” was tested. Which binding signal did it give?
Answer: The binding signal was 40100 fluorescence intensity (a.u.).

Question: How did the binding signal turn out when “TTGATAATTGGGCACCTATGCCCGACACATAAAACACACTCGGAGTCACCTAGTGCAG” was run?
Answer: Its binding signal is 22200 fluorescence intensity (a.u.).

Question: For “CTCTCTCTCTGATTAGTTAATTGAATACATTGTAAGGGCCCGGAGTCACCTAGTGCAG”, which binding signal is on record?
Answer: The binding signal was 41200 fluorescence intensity (a.u.).

Question: Which binding signal does the source give for “ACGGTAATTAACGTTGATTACCATAATTAGCGGCGCATTGCGGAGTCACCTAGTGCAG” here?
Answer: Its binding signal is 65200 fluorescence intensity (a.u.).

Question: With “CGTAAACAAATAGGTCCAACATAATTTAACCTTCATAGAGCGGAGTCACCTAGTGCAG” as the sequence, how does the binding signal read?
Answer: Its binding signal is 5570 fluorescence intensity (a.u.).

Question: “AGACGCATCTCCTCAATCATGCATCAACGTGCGTCATCTGCGGAGTCACCTAGTGCAG” was tested. Which binding signal did it give?
Answer: Its binding signal is 3790 fluorescence intensity (a.u.).

Question: Which binding signal does the source give for “GTTGCATATCAATCATCAAGAATCTCTTCAGAAAGAGGAGCGGAGTCACCTAGTGCAG” here?
Answer: Its binding signal is 14000 fluorescence intensity (a.u.).

Question: Which binding signal does the source give for “GTTAAATTTAAACTTGTATATTTGTGAAGTGATACATCACCGGAGTCACCTAGTGCAG” here?
Answer: Its binding signal is 17300 fluorescence intensity (a.u.).

Question: How did the binding signal turn out when “ACACAACTTGTTAATTTGACCTGTAGCCCCATCATGTACACGGAGTCACCTAGTGCAG” was run?
Answer: The binding signal was 3150 fluorescence intensity (a.u.).

Question: Which binding signal does the source give for “ATTCATGAATATATGAAACCTGATTGCAAATGTGCAAATCCGGAGTCACCTAGTGCAG” here?
Answer: Its binding signal is 4970 fluorescence intensity (a.u.).

Question: For “ATATTGATTGCATAAAGAAAGTTCGGTCCTGTTCACTTTGCGGAGTCACCTAGTGCAG”, which binding signal is on record?
Answer: The binding signal was 39900 fluorescence intensity (a.u.).

Question: “TTTGATTGATGGCCATAAGTTGCCACACTTTGCCACACTTCGGAGTCACCTAGTGCAG” was tested. Which binding signal did it give?
Answer: The binding signal was 53800 fluorescence intensity (a.u.).

Question: For “TGCCTAATTGTTGCCATTGATTTGTTAGCCACACCTTTGGCGGAGTCACCTAGTGCAG”, which binding signal is on record?
Answer: Its binding signal is 40300 fluorescence intensity (a.u.).

Question: With “TGTTAGACTATGCCATCAATTGTAATTGTTGGTTCTGATGCGGAGTCACCTAGTGCAG” as the sequence, how does the binding signal read?
Answer: The binding signal was 4250 fluorescence intensity (a.u.).

Question: For “GCAAAATTGGTTTCATCAACTATTGAGTGGGTGTGCACTGCGGAGTCACCTAGTGCAG”, which binding signal is on record?
Answer: Its binding signal is 9640 fluorescence intensity (a.u.).

Question: For “TTGTAATTGATTGTGGCCCATCAACTATTGCCATCACTGGCGGAGTCACCTAGTGCAG”, which binding signal is on record?
Answer: The binding signal was 64900 fluorescence intensity (a.u.).

Question: For “TCAAATAATTAGAAGGGGTGAGACTTCGAATCCAAGTCGTCGGAGTCACCTAGTGCAG”, which binding signal is on record?
Answer: The binding signal was 14400 fluorescence intensity (a.u.).

Question: With “TAATTATTGAACACACTAATTAAGTATTACGATGCACCTCCGGAGTCACCTAGTGCAG” as the sequence, how does the binding signal read?
Answer: Its binding signal is 6340 fluorescence intensity (a.u.).

Question: How did the binding signal turn out when “TAGATAGATAGAATTGAATGGTGACCTCAGCTCCAGCTTCCGGAGTCACCTAGTGCAG” was run?
Answer: The binding signal was 16200 fluorescence intensity (a.u.).

Question: Which binding signal does the source give for “GGTGAATTGAATGGTTGATTGCCTATCTCATCTTCCGCAGCGGAGTCACCTAGTGCAG” here?
Answer: Its binding signal is 64100 fluorescence intensity (a.u.).

Question: “TAATCTTGAATTATTGATTTATTTATGGCTTCAGCTTTCACGGAGTCACCTAGTGCAG” was tested. Which binding signal did it give?
Answer: The binding signal was 7480 fluorescence intensity (a.u.).

Question: “TGTGAATGTTGTGATTGAGGTGGTATCAGTATCATATCCGCGGAGTCACCTAGTGCAG” was tested. Which binding signal did it give?
Answer: The binding signal was 27000 fluorescence intensity (a.u.).

Question: “AGAGGATTGATGAATGCAGCTGCAAGCACAGCACGCAGTACGGAGTCACCTAGTGCAG” was tested. Which binding signal did it give?
Answer: The binding signal was 13600 fluorescence intensity (a.u.).
